Shown are actives, neighbours in structure and some others; about 7.3% of the full set was active somewhere.
ELG1 genotox: genotoxicity induction in ELG1-luciferase HEK293T cells; HEK293T ELG1-luciferase reporter, luminescence, 16 h; Potency, µM (titrated, usually from 46 µM), for the others: at the highest dose activity change, positive = activation, hits mostly activators; 330,000 compounds, 1.3% hits; also: % of control where 0% means no effect; nearly all actives have a fitted effect of over 60% in size
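HEK293T cells expressing luciferase-tagged ELG1 were exposed to compound or DMSO vehicle for 16 hr at 37 °C and 5% CO2. Luciferase activity was then measured with ONE-Glo after 30 min at room temperature.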
NPC1 prom act: NPC1 promoter activation; Huh7 NPC1 promoter luciferase reporter, 24 h; Potency, µM (titrated, usually from 9.22 µM), without a hit: at the highest dose activation, usual class: activators; 320,000 compounds, 2.4% hits; also: % of control where 0% means no effect; nearly all actives have a fitted effect of over 60% in size
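Quantitative HTS used a cell-based reporter: Huh7 cells stably bearing the NPC1 promoter upstream of luciferase were treated with compounds for 24 h, and promoter activation was read as luminescence.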
Rab9 promoter act: activates the Rab9 promoter | AID 485297 | Potency, µM (series often up to 9.22 µM), for inactives: top-dose activation, negative = inhibition, usual class: activators | Huh7 Rab9 promoter-luciferase reporter, luminescence, 24 h | 320,000 compounds, 2.8% hits; also: % of control where 0% means no effect; nearly all actives have a fitted effect of over 60% in size
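Promoter activation is measured as luciferase luminescence in Huh7 cells stably transfected with a Rab9 promoter–luciferase construct, following 24 h compound exposure at 37 °C and 10 min reagent incubation at ambient temperature.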
SMN2 splice up: enhancers of SMN2 splice variant expression | HEK293 SMN2-luciferase splicing reporter, luminescence, 30-36 h | Potency, µM (highest dose often 46.1 µM), without a hit: top-dose activity change, positive = activation, hits mostly activators | 210,000 compounds, 2.8% hits; also: % of control where 0% means no effect; nearly all actives have a fitted effect of over 55% in size
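HEK293 cells carry an SMN2 minigene-luciferase reporter in which exon 7 inclusion puts luciferase in frame. Cells were seeded at 2000 cells/well, attached for 10-12 hours, then exposed to compounds for 30-36 hours at 37C before ONE-Glo luminescence.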
FLuc counter: inhibits or activates purified firefly luciferase, miR-21 counter-screen. P08659. purified FLuc, Km substrates, luminescence inhibition. Potency, µM (series often up to 57.5 µM), inactives show top-dose activity change, negative = inhibition, most hits filed as inhibitors. 360,000 compounds, 6.9% hits. AID 588342;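 also: plate controls were vehicle for no effect and reference inhibitor for full effect; nearly all actives have a fitted effect of over 55% in size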
Target sequence (P08659 whole entry, looked up): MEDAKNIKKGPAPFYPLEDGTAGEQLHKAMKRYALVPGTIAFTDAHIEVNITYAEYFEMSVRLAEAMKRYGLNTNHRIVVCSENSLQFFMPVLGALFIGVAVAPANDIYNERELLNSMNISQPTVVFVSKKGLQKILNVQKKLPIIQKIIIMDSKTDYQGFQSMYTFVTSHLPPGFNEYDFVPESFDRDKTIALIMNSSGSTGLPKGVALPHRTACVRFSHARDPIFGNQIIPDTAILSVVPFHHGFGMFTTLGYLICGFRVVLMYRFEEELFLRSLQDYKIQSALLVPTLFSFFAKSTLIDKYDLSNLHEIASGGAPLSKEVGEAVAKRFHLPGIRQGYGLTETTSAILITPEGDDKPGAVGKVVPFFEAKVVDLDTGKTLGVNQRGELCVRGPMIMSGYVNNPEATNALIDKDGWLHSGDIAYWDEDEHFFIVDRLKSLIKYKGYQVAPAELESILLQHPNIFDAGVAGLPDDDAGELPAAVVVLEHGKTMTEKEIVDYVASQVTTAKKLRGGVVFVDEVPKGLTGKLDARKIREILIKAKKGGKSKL
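Purified P. pyralis luciferase (10nM final) with 10uM D-luciferin and 10uM ATP (Km levels) in 50mM Tris acetate pH 7.5, 10mM Mg acetate, 0.01% Tween-20, 0.05% BSA; qHTS 6-point titration, ~60 µM downward; luminescence read.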
Luc counter: Kinase-Glo luciferase inhibition (counter-screen) | Q27757 | Kinase-Glo luciferase, ATP luminescence, 8 min | Potency, µM (series often up to 38.3 µM), for the others: at the top dose activity change, negative = inhibition, most hits filed as inhibitors | 200,000 compounds, 0.28% hits | AID 1379; also: % is scaled to controls: 0 for no effect and ±100 for the full control effect; nearly all actives have a fitted effect of over 60% in size
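Compound is pinned into ATP-containing buffer (10 uM ATP, imidazole pH 7.2, 7 mM MgCl2). Kinase-Glo luciferase reagent is then added. Light output is recorded following an 8-min room-temperature incubation.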
Starred values were filed as active, the others as inactive; ? = inconclusive; nt = no result given; [ ] = remark or other dose. Calls follow the shape of the dose curve; as a rule, active = well fitted curve in the direction sought with a large enough effect; inconclusive = small, poorly fitted or top-dose-only effect, or another doubt; inactive = no such curve, though single readings can be large; an effect the other way counts as inactive or inconclusive. Potency is read from the fitted curve at half-maximal effect.

SMILES	ELG1 genotox	NPC1 prom act	Rab9 promoter act	SMN2 splice up	FLuc counter	Luc counter
CCCC(=O)Nc1ccc(-c2cnc(-c3ccc(NC(=O)CCC)cc3)nc2)cc1	4%	-4%	2%	nt	9%	nt
Cc1cc(-c2nnc(-c3cccc(Cl)c3)o2)no1	?	3.5µM*	2.5µM*	nt	5.4µM*	nt
COCCn1c(C)cc(C(=O)COC(=O)CCN2C(=O)c3ccccc3C2=O)c1C	1%	0%	-3%	5%	?	-1%
CCCCCn1c(=O)[nH]c2cc(C(=O)NCc3ccc(C)cc3)ccc2c1=O	nt	nt	nt	?	1%	nt
Cn1c(CNc2ccccc2)nc2ccccc21	?	4µM*	3.2µM*	18µM*	19µM*	?
Cc1cc(C(=O)CSc2nncs2)c(C)n1Cc1ccco1	?	0.63µM*	0.71µM*	3%	4.8µM*	2%
CCCN(CC(=O)Nc1ccccc1C)C(=O)c1ccc2c(c1)S(=O)(=O)N=C1CCCCCN12	1%	-2%	7%	nt	-1%	nt
O=C(NCc1ccco1)c1ccc(C(F)(F)F)cc1	6%	-2%	1%	-6%	-1%	2%
Cc1ccccc1-n1sc2cc(F)ccc2c1=O	-10%	10%	5%	-48%	11µM*	-8%
O=C(Nc1ccc2c(c1)CN(Cc1ccc(CO)o1)CC2)c1ccc(C(F)(F)F)cc1	17%	2%	-7%	nt	11µM*	nt
Cc1nn2c(-c3cccnc3)ccnc2c1-c1ccccc1	4%	22%	29%	17%	11µM*	-1%
CN1CCc2nc3sc(C(=O)Nc4ccccc4C(F)(F)F)c(N)c3cc2C1	nt	nt	nt	-24%	-10%	nt
CCc1nnc(NC(=O)C2Cc3ccccc3CN2S(=O)(=O)CC)s1 (stereo not drawn)	-9%	-2%	-4%	5%	-4%	1%
CC(C)N(C(=O)Cn1cc(S(=O)(=O)Cc2ccc(Br)cc2)c2ccccc21)C(C)C	nt	nt	nt	nt	0%	nt
COc1cc(OC)c(NC(=O)c2c(C)nn(-c3ccc(C)cc3)c2-n2cccc2)cc1Cl	nt	nt	nt	nt	-2%	nt
C=CCOc1ccc(/C=C2\SC(=Nc3cccnc3)NC2=O)cc1	9%	-3%	1%	nt	7.6µM*	nt
c1ccc(-c2noc(C34CC5CC(CC(C5)C3)C4)n2)nc1	15µM*	?	?	13µM*	11µM*	1%
COc1ccc(-c2noc(N3CCN(c4cccc(C)c4C)CC3)n2)cc1OC	nt	nt	nt	nt	1%	nt
Cc1ccc(N=Cc2c(O)[nH]c3ccccc23)c([N+](=O)[O-])c1	?	?	0.56µM*	22%	?	-9%
Cc1ccccc1NCC(=O)N/N=C\c1ccc2c(c1)OCO2	4%	-5%	9%	-5%	?	-2%
COc1ccc2c(c1)O[C@H](c1ccc3c(c1)OCO3)[C@@H](OC(=O)Nc1ccc(OC(F)F)cc1)C2=O	nt	nt	nt	8%	nt	0%
Cc1ccc(N2CC(NC(=O)Cc3ccc(F)cc3)CC2=O)cc1C (stereo not drawn)	nt	nt	nt	nt	1%	nt
O=C(CSc1nnc(-c2ccncc2)n1-c1ccccc1)Nc1ccc(Br)cc1	nt	nt	nt	nt	-4%	nt
CCOC(=O)N1CCc2c(sc(NCc3cccc(F)c3)c2C(=O)Nc2ccc(OCC)cc2)C1	nt	nt	nt	nt	24µM*	nt
CC(=O)Nc1ccc(S(=O)(=O)NC2(C(F)(F)F)C(=O)Nc3c2c(=O)[nH]c(=O)n3-c2cccc(Cl)c2)cc1 (stereo not drawn)	nt	nt	nt	-2%	-12%	nt
SMILES	ELG1 genotox	NPC1 prom act	Rab9 promoter act	SMN2 splice up	FLuc counter	Luc counter
O=S(=O)(Nc1cccc(-c2ccc(N3CCOCC3)nn2)c1)c1ccc(F)c(C(F)(F)F)c1	nt	nt	nt	nt	9.5µM*	nt
O=C(CCOc1ccccc1)N(Cc1cccnc1)c1nc2ccc(F)cc2s1	nt	nt	nt	nt	-11%	nt
CC(C)c1ccc(N2C(=O)CSC23C(=O)N(C)c2ccccc23)cc1 (stereo not drawn)	nt	nt	nt	nt	2%	nt
COc1ccc(C)c2sc(NC(=O)C3=COCCO3)nc12	16µM*	14%	15%	?	5.4µM*	-2%
CC(Cc1ccco1)NC(=O)c1ccc(C(F)(F)F)cc1 (stereo not drawn)	8.2µM*	0.71µM*	1µM*	nt	6.7µM*	nt
COc1ccc2cc(C(=O)NCc3ccc4c(c3)CCN4C(=O)c3ccc(F)cc3)[nH]c2c1	nt	nt	nt	nt	2%	nt
Cc1ccc(OCc2cc(C(=O)N(CCO)Cc3cccs3)no2)cc1C	?	4µM*	3.5µM*	nt	27µM*	nt
Cc1ccc(CNc2ncnc3c2cnn3-c2ccc(Cl)cc2)cc1	nt	nt	nt	nt	-7%	nt
CCCCN1c2ccccc2N(CCCO)c2cc(C)nnc21	-2%	13%	3%	13%	12µM*	-1%
Cc1ccc(C(=O)CSc2nnc(C)s2)cc1	?	2.2µM*	2.2µM*	?	13µM*	-2%
CCOC(=O)C1(Cc2cccc(OC)c2)CCCN(C(=O)c2cc(C)[nH]n2)C1 (stereo not drawn)	-5%	-3%	-2%	nt	1%	0%
Cc1ccccc1-c1nc2ccccc2o1	3%	-1%	-6%	-8%	8.5µM*	-3%
Cc1ccc(-c2ccc(NC(=O)C3C4C=CC(C4)C3C(=O)O)cc2)o1 (stereo not drawn)	15%	3.5µM*	3.2µM*	-28%	15µM*	1%
CCC(=O)N1CCc2cc(Br)cc(S(=O)(=O)CCC(=O)NCc3ccc(F)cc3)c21	nt	nt	nt	12%	2%	nt
Cn1ccc(C(=O)OCC(=O)c2ccccc2)n1	?	11%	21%	nt	27µM*	nt
O=c1[nH]c(SCc2ccccc2)nc2ccsc12	16%	6%	8%	?	17µM*	-2%
Cc1cc(/C=N/NC(=O)C(=O)NCc2ccccn2)c(C)n1-c1ccccc1	?	0%	-3%	21%	2.7µM*	-14%
Cc1noc(NS(=O)(=O)c2ccc(N/C=C\C(=O)c3cccs3)cc2)c1C	4%	-5%	-6%	-2%	17µM*	2%
Cc1ccc(S(=O)(=O)/N=C(/NC(=S)Nc2ccccc2)c2ccccc2)cc1	?	3.5µM*	2.8µM*	?	4.8µM*	1%
CCOc1ccc(C2c3c(oc4ccc(C)cc4c3=O)C(=O)N2c2nc(C)c(C)s2)cc1OC (stereo not drawn)	nt	nt	nt	-1%	0%	nt
C=CCSc1nc2c(N)ncnc2n1[C@@H]1O[C@H](CO)[C@@H](O)[C@@H]1O	nt	nt	nt	-8%[9.22 µM]	nt	-2%[7.66 µM]
CN1CCN(NC(=O)c2cn(-c3ccccc3)nc2-c2cccs2)CC1	2%	0%	3%	-6%	?	3%
Cc1cccnc1NC(=S)NCCc1ccccc1	?	24%	?	?	17µM*	-5%
O=C(O)c1cccc(Nc2ncnc3c2cnn3-c2ccccc2)c1	?	1.3µM*	3.2µM*	13µM*	2.1µM*	-4%
COc1ccccc1N1CCN(c2ncnc3c2c(-c2ccccc2)cn3-c2cccc(C)c2)CC1	nt	nt	nt	nt	1%	nt
CC(C)[C@@H](CC(=O)N[C@@H]1CCCC[C@H]1C(=O)N[C@H](CC(=O)N[C@@H](CCC(=O)O)CC(=O)O)Cc1c[nH]c2ccccc12)NC(=O)C[C@H](Cc1c[nH]c2ccccc12)NC(=O)[C@@H]1CNCC[C@H]1N	nt	nt	nt	3%	nt	0%
CC(C)(C)c1ccc(-c2nnc(N)s2)cc1	?	1.4µM*	1.4µM*	nt	1.9µM*	-8%
